Consider 16 molecules from PubChem BioAssay (Tox21).

Test [1] in a line: qHTS assay to identify small molecule antagonists of the retinoid acid receptor (RAR) signaling pathway - cell viability counter screen (AID 1159551). Note: nearly all actives have a fitted effect of over 35% in size. The gist of the method:
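ATP-based viability, C3RL4 cells, 6 h at 37 C with 1 uM final retinol co-added after compound; luminescence read 30 min post CellTiter-Glo, RT.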
(In general: qHTS replaces the single test concentration by a dilution series.)

A short description of test [2]: qHTS assay to identify small molecule antagonists of the retinoic acid receptor (RAR) signaling pathway (AID 1159552; note: nearly all actives have a fitted effect of over 50% in size). In short, it runs like this:
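Retinol at 1 uM final stimulated RARE-luciferase expression in C3RL4 cells exposed to test compounds for 6 hr at 37 C. Reduced luminescence, read 30 min after detection reagent, indicated pathway antagonism.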

The nature of test [3]: qHTS assay to identify small molecule agonists of the retinoic acid receptor (RAR) signaling pathway (AID 1159553). Note: potency is the fitted concentration of half-maximal effect. The gist of the method:
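Quantitative high-throughput format: the Tox21 10K library was tested on C3RL4 RARE-luciferase cells for 6 hr at 37 C and 5% CO2, with luminescence measured after a 30 min room-temperature reagent step.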

Records with an inconclusive call do not appear. A call without a number means that no potency is given here. Values without a mark were called inactive. Activity calls are given as the source filed them. Calls come from the whole dose curve; as a rule, active = well fitted curve in the direction sought with a large enough effect in the repeat runs; inconclusive = weak or mixed curves; inactive = no such curve, though single readings can be large; an effect the other way counts as inactive or inconclusive.

Turning to `CC(C)Cc1nccs1`, the outcome in test [1] and in test [2] was inactive. Besides, the Potency entry in test [3] is “inactive”.

Take `CC1=CC(=C(c2ccc(N)cc2)c2ccc(N)cc2)C=CC1=N`: the activity, negative = inhibition in test [2] was -2.67% [at 8.39 µM]. Further, the activation in test [3] was -1.68% [at 8.36 µM].

Consider `O=C(O)c1ccncc1`, for which the call in test [1] and in test [2] was inactive. For the same molecule, the Potency result in test [3] was “inactive”.

Take `[O-][n+]1ccc(Cl)cc1`: the result in test [1] and in test [2] was inactive. The Potency result in test [3] was “inactive”.

In the case of `O=C1OC(=O)C2CC=CCC12` (centres undefined), the outcome in test [1] and in test [2] was inactive. The Potency entry in test [3] was “inactive”.

For `COc1ccc(C(=O)Nc2ccccc2)cc1[N+](=O)[O-]`, the call in test [1] and in test [2] was inactive. Besides, the Potency in test [3] is 30.9 µM (active).

On to `COC=O`, for which, in test [1], the activity change, negative = cytotoxicity is 0.256% [at 8.39 µM]. Moreover, the activity, negative = inhibition in test [2] is -0.361% [at 8.39 µM]. Also, the activation in test [3] was 3.97% [at 8.36 µM].

`Cc1ccc2c(Cl)cc(Cl)c(O)c2n1`: the result in test [1] and in test [2] was inactive. In addition, the Potency result in test [3] is “inactive”.

For the molecule `CCn1nc(Cc2ccccc2)cc1C1CCN(C[C@H]2C[C@H](N(C)[C@@H](C(=O)O)C(C)C)C[C@@H]2c2cccc(F)c2)CC1`, the result in test [1] and in test [2] was inactive. Moreover, the Potency entry in test [3] is “inactive”.

With `C=CC(=O)NC(C)(C)C`, the outcome in test [1] and in test [2] was inactive. For the same molecule, the Potency entry in test [3] was “inactive”.

Turning to `CCOC(=O)CC(O)(CC(=O)OCC)C(=O)OCC`, the outcome in test [1] and in test [2] was inactive. Moreover, the Potency result in test [3] is “inactive”.

As for `COC(=O)C(C)(C)C`, the molecule was called inactive in test [1] and in test [2]. Further, in test [3], the Potency result was “inactive”.

For the molecule `O=C(Cl)c1ccc(F)c(Cl)c1`, the outcome in test [1] was inactive. Moreover, the Potency result in test [3] was “inactive”.

On to `COc1cccc([C@H](O)C2CCN(CCc3ccc(F)cc3)CC2)c1OC`, for which the call in test [1] and in test [2] was inactive. The Potency result in test [3] was “inactive”.

Consider `Nc1ccccc1Nc1ccccc1`, for which the outcome in test [2] was inactive.

On to `Nc1ccc(C(=O)Oc2ccccc2)c(O)c1`, for which the molecule was classed as inactive in test [1] and in test [2]. Further, in test [3], the Potency was 3.35 µM (active).
